The panel holds about 79,000 compounds, 15% with a hit somewhere; the sample as a whole holds those more often. Unmarked numbers belong to inactive results. Calls of active or inactive are those of the source. Rule as the data show it: active = growth inhibition above about 70%; inactive = the rest.
Experiments:
[1] = NCI Yeast Anticancer Drug Screen. Data for the wt1 strain (AID 149);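 also: 0% = growth of vehicle-treated wt1 cultures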; details: S. cerevisiae wt1 strain (SPY 50644) growth inhibition, active compounds read high
Method in brief: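 Using yeast strain wt1, compound-induced growth inhibition was determined against vehicle-treated cultures.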

[2] = NCI Yeast Anticancer Drug Screen. Data for the rad50EPP+ strain (AID 151);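 also: 0% = growth of vehicle-treated control cultures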; details: S. cerevisiae rad50 mutant strain, active compounds read high
Method in brief: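 One strain with a rad50 alteration (rad50EPP+) was compound-treated, its growth then compared to that of vehicle controls.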

[3] = NCI Yeast Anticancer Drug Screen. Data for the mgt1 strain (AID 153); details: S. cerevisiae mgt1 mutant growth inhibition, active compounds read high
Method in brief: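 After exposure of the mgt1 yeast mutant to compound, growth was measured and reported as inhibition compared with vehicle controls.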

[4] = NCI Yeast Anticancer Drug Screen. Data for the rad50 strain (AID 155);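 also: 0% = growth of vehicle-only cultures of the same strain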; details: S. cerevisiae rad50 strain growth inhibition, active compounds read high
Method in brief: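 Relative growth inhibition (compound vs vehicle) was measured in yeast with a defined repair-gene alteration.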

[5] = NCI Yeast Anticancer Drug Screen. Data for the mec2-1 strain (AID 157); details: S. cerevisiae mec2-1 strain, active compounds read high
Method in brief: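 Test agents were screened against the mec2-1 yeast strain, with defined DNA repair or cell cycle alteration. Growth was scored as inhibition against vehicle-only controls.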

[6] = NCI Yeast Anticancer Drug Screen. Data for the rad14 strain (AID 159);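 also: 0% = growth of vehicle-treated control cultures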; details: S. cerevisiae rad14 strain growth inhibition, active compounds read high
Method in brief: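 Screen for anticancer potential: a yeast strain altered in DNA damage repair is grown with compound, and reduced growth is quantified against vehicle controls.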

[7] = NCI Yeast Anticancer Drug Screen. Data for the sgs1 mgt1 strain (AID 161);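 also: 0% = growth of cultures given vehicle only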; details: S. cerevisiae sgs1 mgt1 strain, active compounds read high
Method in brief: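 Inhibition of yeast growth, normalised to vehicle-treated controls, is reported for a strain bearing genetic alterations in DNA damage repair.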

[8] = NCI Yeast Anticancer Drug Screen. Data for the CLN2oe strain (AID 163);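 also: 0% = growth of vehicle-only control cultures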; details: S. cerevisiae CLN2oe strain, active compounds read high
Method in brief: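 Here, growth inhibition in a cell-cycle-altered yeast strain after compound exposure was quantified against vehicle control growth.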

[9] = NCI Yeast Anticancer Drug Screen. Data for the cln2 rad14 strain (AID 165);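 also: 0% = growth equal to vehicle treated cultures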; details: S. cerevisiae cln2 rad14 strain, active compounds read high
Method in brief: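 Growth of compound-exposed yeast (cln2 rad14 genotype) measured and expressed as inhibition relative to vehicle.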

[10] = NCI Yeast Anticancer Drug Screen. Data for the bub3 strain (AID 167); details: S. cerevisiae bub3 mutant strain, active compounds read high
Method in brief: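 Screening used yeast with an engineered genetic alteration affecting cell cycle control. Compound-exposed cultures were compared with vehicle cultures, and reduced growth was taken as inhibition.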

[11] = NCI Yeast Anticancer Drug Screen. Data for the wt2 strain (AID 169);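 also: 0% = growth of vehicle-treated yeast cultures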; details: S. cerevisiae wt2 strain growth inhibition, active compounds read high
Method in brief: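 Genetically defined yeast strains from a DNA-repair/cell-cycle panel were used. Compound-exposed yeast growth was measured, and the inhibition was calculated relative to vehicle treatment.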

[12] = NCI Yeast Anticancer Drug Screen. Data for the mlh1 strain (AID 171);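 also: 0% = growth of vehicle-treated control cultures of the same strain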; details: S. cerevisiae mlh1 strain growth inhibition, active compounds read high
Method in brief: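 Here the genetically defined yeast mutant is grown with each compound, and the extent to which its growth falls below that of vehicle-exposed cells is reported.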

[13] = NCI Yeast Anticancer Drug Screen. Data for the sgs1 strain (AID 173);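 also: 0% = growth of vehicle-only control cultures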; details: S. cerevisiae sgs1 mutant, active compounds read high
Method in brief: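 Relative growth inhibition, referenced to vehicle, was determined in a yeast strain with a defined alteration affecting DNA damage repair or cell cycle control after compound exposure.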

[14] = NCI Yeast Anticancer Drug Screen. Data for the mlh1 rad18 strain (AID 175); details: S. cerevisiae mlh1 rad18 strain growth inhibition, active compounds read high
Method in brief: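 In this whole-cell yeast screen, a strain with altered DNA damage repair is challenged with compound, and its growth is measured against matched vehicle-treated controls.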

[15] = NCI Yeast Anticancer Drug Screen. Data for the rad18 strain (AID 177); details: S. cerevisiae rad18 mutant growth inhibition, active compounds read high
Method in brief: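 Screen uses a yeast strain with a defined lesion in DNA damage repair; compound effect is read as loss of growth compared to untreated vehicle cultures.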

[16] = at 5.0 µM (retest, dose inferred, filed as 0.5)
[17] = at 50.0 µM (retest, dose inferred, filed as 5.0)

CCOC(=O)C1C2c3ccccc3C(c3ccccc32)C1C(=O)OCC (stereo unspecified)
growth inhibition ([1]; at 1.2 µM): -1%
growth inhibition ([1]; at 3.7 µM): -2%
growth inhibition ([1]; at 11.0 µM): -1%
growth inhibition ([1]; at 33.0 µM): 2%
growth inhibition ([1]; at 100.0 µM): 79% (active)
growth inhibition ([2]; at 1.2 µM): -1%
growth inhibition ([2]; at 3.7 µM): -2%
growth inhibition ([2]; at 11.0 µM): 2%
growth inhibition ([2]; at 33.0 µM): -2%
growth inhibition ([2]; at 100.0 µM): 1%
growth inhibition ([3]; at 1.2 µM): -1%
growth inhibition ([3]; at 3.7 µM): 1%
growth inhibition ([3]; at 11.0 µM): 4%
growth inhibition ([3]; at 33.0 µM): 7%
growth inhibition ([3]; at 100.0 µM): 93% (active)
growth inhibition ([4]; at 1.2 µM): 3%
growth inhibition ([4]; at 3.7 µM): 3%
growth inhibition [4, 16]: 13%
growth inhibition ([4]; at 11.0 µM): 8%
growth inhibition ([4]; at 33.0 µM): 15%
growth inhibition [4, 17]: 77% (active)
growth inhibition ([4]; at 50.0 µM): 17.3%
growth inhibition ([4]; at 100.0 µM): 91% (active)
growth inhibition ([5]; at 1.2 µM): -1%
growth inhibition ([5]; at 3.7 µM): 1%
growth inhibition [5, 16]: -8%
growth inhibition ([5]; at 11.0 µM): 3%
growth inhibition ([5]; at 33.0 µM): 6%
growth inhibition [5, 17]: 1%
growth inhibition ([5]; at 50.0 µM): 74.7% (active)
growth inhibition ([5]; at 100.0 µM): 89% (active)
growth inhibition ([6]; at 1.2 µM): 5%
growth inhibition ([6]; at 3.7 µM): 7%
growth inhibition ([6]; at 11.0 µM): 12%
growth inhibition ([6]; at 33.0 µM): 16%
growth inhibition ([6]; at 100.0 µM): 90% (active)
growth inhibition [7, 16]: 2%
growth inhibition [7, 17]: 89% (active)
growth inhibition ([7]; at 50.0 µM): 80.2% (active)
growth inhibition ([8]; at 1.2 µM): 7%
growth inhibition ([8]; at 3.7 µM): 7%
growth inhibition ([8]; at 11.0 µM): 19%
growth inhibition ([8]; at 33.0 µM): 30%
growth inhibition ([8]; at 100.0 µM): 93% (active)
growth inhibition [9, 16]: -4%
growth inhibition [9, 17]: 28%
growth inhibition ([9]; at 50.0 µM): 56.7%
growth inhibition ([10]; at 1.2 µM): 0%
growth inhibition ([10]; at 3.7 µM): 8%
growth inhibition [10, 16]: 18%
growth inhibition ([10]; at 11.0 µM): 11%
growth inhibition ([10]; at 33.0 µM): 17%
growth inhibition [10, 17]: 60%
growth inhibition ([10]; at 50.0 µM): 49%
growth inhibition ([10]; at 100.0 µM): 76% (active)
growth inhibition ([11]; at 1.2 µM): -12%
growth inhibition ([11]; at 3.7 µM): -11%
growth inhibition ([11]; at 11.0 µM): 7%
growth inhibition ([11]; at 33.0 µM): 6%
growth inhibition ([11]; at 100.0 µM): 95% (active)
growth inhibition ([12]; at 1.2 µM): -1%
growth inhibition ([12]; at 3.7 µM): 6%
growth inhibition ([12]; at 11.0 µM): 7%
growth inhibition ([12]; at 33.0 µM): 16%
growth inhibition ([12]; at 100.0 µM): 86% (active)
growth inhibition ([13]; at 1.2 µM): -9%
growth inhibition ([13]; at 3.7 µM): -19%
growth inhibition ([13]; at 11.0 µM): 12%
growth inhibition ([13]; at 33.0 µM): 19%
growth inhibition ([13]; at 100.0 µM): 97% (active)
growth inhibition [14, 16]: 16%
growth inhibition [14, 17]: 87% (active)
growth inhibition ([14]; at 50.0 µM): 53.1%
growth inhibition ([15]; at 1.2 µM): 1%
growth inhibition ([15]; at 3.7 µM): 8%
growth inhibition ([15]; at 11.0 µM): 9%
growth inhibition ([15]; at 33.0 µM): 11%
growth inhibition ([15]; at 100.0 µM): 91% (active)

Cn1cnc(N)c1C(=N)[Se]
growth inhibition ([1]; at 1.2 µM): -1%
growth inhibition ([1]; at 3.7 µM): 3%
growth inhibition ([1]; at 11.0 µM): 10%
growth inhibition ([1]; at 33.0 µM): 47%
growth inhibition ([1]; at 100.0 µM): 80% (active)
growth inhibition ([2]; at 1.2 µM): 66%
growth inhibition ([2]; at 3.7 µM): 90% (active)
growth inhibition ([2]; at 11.0 µM): 98% (active)
growth inhibition ([2]; at 33.0 µM): 98% (active)
growth inhibition ([2]; at 100.0 µM): 95% (active)
growth inhibition ([3]; at 1.2 µM): 1%
growth inhibition ([3]; at 3.7 µM): -1%
growth inhibition ([3]; at 11.0 µM): 4%
growth inhibition ([3]; at 33.0 µM): 44%
growth inhibition ([3]; at 100.0 µM): 57%
growth inhibition ([4]; at 1.2 µM): 27%
growth inhibition ([4]; at 3.7 µM): 59%
growth inhibition [4, 16]: -44%
growth inhibition ([4]; at 11.0 µM): 93% (active)
growth inhibition ([4]; at 33.0 µM): 95% (active)
growth inhibition [4, 17]: 89% (active)
growth inhibition ([4]; at 50.0 µM): 96.5% (active)
growth inhibition ([4]; at 100.0 µM): 93% (active)
growth inhibition ([5]; at 1.2 µM): -2%
growth inhibition ([5]; at 3.7 µM): 0%
growth inhibition [5, 16]: -46%
growth inhibition ([5]; at 11.0 µM): 48%
growth inhibition ([5]; at 33.0 µM): 93% (active)
growth inhibition [5, 17]: 50%
growth inhibition ([5]; at 50.0 µM): 86.5% (active)
growth inhibition ([5]; at 100.0 µM): 93% (active)
growth inhibition ([6]; at 1.2 µM): 9%
growth inhibition ([6]; at 3.7 µM): 15%
growth inhibition ([6]; at 11.0 µM): 46%
growth inhibition ([6]; at 33.0 µM): 91% (active)
growth inhibition ([6]; at 100.0 µM): 94% (active)
growth inhibition [7, 16]: -61%
growth inhibition [7, 17]: -32%
growth inhibition ([7]; at 50.0 µM): 13.3%
growth inhibition ([8]; at 1.2 µM): 1%
growth inhibition ([8]; at 3.7 µM): -2%
growth inhibition ([8]; at 11.0 µM): -3%
growth inhibition ([8]; at 33.0 µM): 11%
growth inhibition ([8]; at 100.0 µM): 28%
growth inhibition [9, 16]: -60%
growth inhibition [9, 17]: -40%
growth inhibition ([9]; at 50.0 µM): -53.6%
growth inhibition ([10]; at 1.2 µM): 4%
growth inhibition ([10]; at 3.7 µM): 15%
growth inhibition [10, 16]: -67%
growth inhibition ([10]; at 11.0 µM): 80% (active)
growth inhibition ([10]; at 33.0 µM): 97% (active)
growth inhibition [10, 17]: 64%
growth inhibition ([10]; at 50.0 µM): 78.2% (active)
growth inhibition ([10]; at 100.0 µM): 94% (active)
growth inhibition ([11]; at 1.2 µM): 10%
growth inhibition ([11]; at 3.7 µM): 25%
growth inhibition ([11]; at 11.0 µM): 59%
growth inhibition ([11]; at 33.0 µM): 77% (active)
growth inhibition ([11]; at 100.0 µM): 87% (active)
growth inhibition ([12]; at 1.2 µM): 2%
growth inhibition ([12]; at 3.7 µM): -3%
growth inhibition ([12]; at 11.0 µM): 28%
growth inhibition ([12]; at 33.0 µM): 60%
growth inhibition ([12]; at 100.0 µM): 89% (active)
growth inhibition ([13]; at 1.2 µM): 2%
growth inhibition ([13]; at 3.7 µM): -1%
growth inhibition ([13]; at 11.0 µM): 40%
growth inhibition ([13]; at 33.0 µM): 84% (active)
growth inhibition ([13]; at 100.0 µM): 92% (active)
growth inhibition [14, 16]: -126%
growth inhibition [14, 17]: 84% (active)
growth inhibition ([14]; at 50.0 µM): 80.5% (active)
growth inhibition ([15]; at 1.2 µM): -9%
growth inhibition ([15]; at 3.7 µM): 7%
growth inhibition ([15]; at 11.0 µM): 58%
growth inhibition ([15]; at 33.0 µM): 80% (active)
growth inhibition ([15]; at 100.0 µM): 91% (active)
